Source: PubChem BioAssay (Broad Institute)
HIV Env fusion = blocks HIV Env-driven cell-cell fusion; AID 651610; 360,000 compounds, 1.1% hits; inhibition, % at 12.3 µM; HeLa-JRFL Env/CEM21 cell fusion, luciferase;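 active = mean replicate inhibition score of at least 50 and every replicate individually at or above 50; inconclusive = only one of the two criteria met; inactive = mean below 50 and not all replicates reaching 50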;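 also: 0% = plate neutral controls and 100% = maraviroc near 300 nM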
MITF act = MITF TRPM1 promoter activation in melanoma cells | SK-MEL-5 TRPM1-promoter luciferase, 24 h; % of positive control, neutral wells = 0 | activation, % at 12.5 µM | 300,000 compounds, 0.75% hits;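 active = mean activation of at least 80% with every replicate also reaching 80%; inconclusive = mean reaches 80% but some replicate falls short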;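 also: 0% = neutral control wells and 100% = parthenolide positive control wells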
esBAF inh = inhibitors of esBAF chromatin remodeling in mouse ES cells; 350,000 compounds, 2% hits; Bmi1-luciferase knock-in reporter, 24 h; 100% = twice the neutral-well signal; reporter increase, % at 12.5 µM; in the data active = activation above about 40%; inconclusive = no clear call, values can overlap the other calls;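 also: 0% = median of the plate's neutral control wells and 100% = double that signal; a rise in the Bmi1 reporter signal indicates esBAF inhibition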
miR-122 sensor = miR-122 inhibition in Huh7 cells. Huh7 miR-122 Renilla luciferase sensor, 48 h; neutral wells = 0, positive control = 100. activation (reporter increase), % at 12.5 µM. 340,000 compounds, 0.3% hits. AID 602342;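 active = mean replicate activation score at least 90 and every replicate individually at or above 90; inconclusive = only one of the two criteria met; inactive = neither criterion met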;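 also: higher luciferase means less miR-122 activity so hits act as miR-122 inhibitors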
Wnt act = activators of Wnt/beta-catenin signaling; activation, % at 9.35 µM; Wnt/beta-catenin reporter cell assay, activator, plate reader; 300,000 compounds, 1.2% hits; AID 743398; in the data active = activation above about 30%, passing the limit was not always enough; inconclusive = no clear call, values can overlap the other calls;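 also: 0% = neutral control wells and 100% = positive control wells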
* hit, by the source's call; ? = inconclusive; / = no result given; [ ] = dose if it differs, or a comment. Hits are enriched below; roughly 3.4% of the tested compounds scored in any of these assays.

SMILES	HIV Env fusion	MITF act	esBAF inh	miR-122 sensor	Wnt act
Cc1ccsc1C(=O)OCc1nnc(-c2ccccc2)o1	/	96*	63*	0	13
Cc1noc(C)c1COc1ccccc1C(=O)N(C)Cc1ccco1	/	-1	-1	3	38*
N/C(=N\OC(=O)c1ccc(Br)cc1)c1cccc([N+](=O)[O-])c1	-18	48	72*	-1	4
O=C(Nc1ccc2c(c1)OCO2)N1CCCc2ccccc21	-27	31	?	-7	36*
CC(C)Oc1ccc(C(=O)NC2CCCCC2)cc1	/	69	50*	7	/
COc1ccc(C(=O)NC(=S)Nc2nc(C)cc(C)n2)cc1Br	-7	/	/	-1	42*
CC(C)(C)c1ccc(C2CC2C(=O)N/N=C\c2ccc[nH]2)cc1 (stereo unspecified)	98*	-5	-52	-21	-9
Cc1ccc(S(=O)(=O)N(C)C[C@@H]2Oc3ccc(NS(=O)(=O)c4ccccc4)cc3CC(=O)N([C@H](C)CO)C[C@@H]2C)cc1	100*[16.7 µM]	/	9	1[16.7 µM]	/
COc1ccc(C[C@H]2CCn3cc(nn3)COC[C@H](C(C)C)NC2=O)cc1	-8[16.7 µM]	/	/	/	/
O=C(C[C@H]1CC[C@H](NC(=O)c2ccncc2)[C@H](CO)O1)NCCc1ccncc1	11[16.7 µM]	/	-6	/	/
NC(=O)c1cc2c(s1)-c1cc(Cl)ccc1SC2	7	-4	5	/	9
CC(C)(C)c1ccc(-c2noc(CCC(=O)NCC3CCCO3)n2)cc1 (stereo unspecified)	75*	-84	-74	3	/
C/C=C/c1ccc(OCCOCCNCc2ccccc2)c(OC)c1	89*	-1	-4	/	3
CNC[C@H]1Oc2ccc(NS(C)(=O)=O)cc2CC(=O)N([C@H](C)CO)C[C@@H]1C	8[16.7 µM]	/	-7	5[16.7 µM]	/
C[C@H](NC(=O)[C@H]1[C@H](CO)[C@H]2Cn3c(ccc(-c4ccccc4F)c3=O)[C@@H]1N2C)c1ccccc1	-12[16.7 µM]	/	3	/	/
COc1ccc(/C=C/C(=O)c2ccc3c(c2)OCO3)c(OC)c1	-39	?	/	145*	0
COc1ccccc1C(=O)/C=C/c1ccc(N2CCCCC2)c([N+](=O)[O-])c1	-29	-7	19	8	-1
CC(=O)Nc1ccc(NS(=O)(=O)c2ccc(-c3cnc(C4CC4)o3)cc2)cc1	-7	-13	11	-5	-3
CN1C(=O)c2cc(NC(=O)Cc3ccccc3)ccc2OC[C@@H]2O[C@H](CC(=O)NC3CCC3)CC[C@@H]21	/	/	0	125*[16.7 µM]	/
C[C@H](CO)N1C[C@H](C)[C@@H](CN(C)Cc2ccc3c(c2)OCO3)Oc2ccc(NC(=O)C3CC3)cc2C1=O	6[16.7 µM]	/	-3	2[16.7 µM]	/
O=c1c2ccccc2nc(SCc2nnc(-c3ccccc3Br)o2)n1-c1ccccc1	/	-3	3	-2	0
C[C@@H]1CCCCO[C@H](CN(C)C(=O)Nc2cccc3ccccc23)[C@@H](C)CN([C@@H](C)CO)C(=O)c2cc(NC(=O)CCC(F)(F)F)ccc2O1	3[16.7 µM]	/	4	3[16.7 µM]	/
COC(=O)[C@@H]1[C@@H](CO)[C@@H]2Cn3c(cccc3=O)[C@@H]2N1C(=O)C1CCCCC1	/	/	-5	2[16.7 µM]	/
CCOC(=O)C1(Cc2ccccc2)CCCN(C(=O)c2cnn(CC)c2)C1 (stereo unspecified)	-42	91*	65*	-3	24
CCOc1ccc(NC(=O)c2ccccc2O)cc1	/	82*	26	5	/
SMILES	HIV Env fusion	MITF act	esBAF inh	miR-122 sensor	Wnt act
CO[C@H]1CN(C)C(=O)c2cc(NS(C)(=O)=O)ccc2OC[C@H](C)N(Cc2nccs2)C[C@H]1C	9[16.7 µM]	/	-6	7[16.7 µM]	/
Cc1nnc(SCC(=O)Nc2sc3c(c2C(=O)c2ccccc2)CCCC3)s1	57*	21	/	-3	-7
CCCCCOC(=O)c1ccc(OC(=O)c2cncc(Br)c2)cc1	/	?	105*	-8	/
CCCC(=O)N1CCN(Cc2ccc3c(c2)OCO3)CC1	/	13	/	0	/
C[C@H]1CN([C@@H](C)CO)C(=O)Cc2cc(NC(=O)Nc3cccc4ccccc34)ccc2O[C@H]1CN(C)C(=O)Nc1ccc2c(c1)OCO2	23[16.7 µM]	/	2	0[16.7 µM]	/
COCCN(C(=O)c1ccco1)c1nc(-c2ccccc2)cs1	-2	6	35	-8	1
C[C@@H](NC(=O)C[C@@H]1C=C[C@H](NS(=O)(=O)c2cccc(F)c2)[C@H](CO)O1)c1ccccc1	-16[16.7 µM]	/	0	/	/
O=C(N[C@H]1CC[C@H](CCNS(=O)(=O)c2ccccc2)O[C@@H]1CO)c1cnccn1	-15[16.7 µM]	/	1	/	/
CCCNC(=O)[C@@H]1[C@@H](CO)[C@@H]2Cn3c(cccc3=O)[C@H]1N2S(=O)(=O)c1ccccc1F	/	/	-6	/	/
COCC1CCN(C(=O)c2ccc3oc(Cc4ccc(Cl)cc4)nc3c2)C1 (stereo unspecified)	-9	2	9	/	2
CC(C)NC(=O)Nc1ccc2c(c1)C(=O)N(C)[C@H]1CC[C@@H](CC(=O)NC3CCCCC3)O[C@H]1CO2	2[16.7 µM]	/	2	0[16.7 µM]	/
CC=Cc1ccc2n(c1=O)C[C@@H]1[C@@H](CO)[C@H](C(=O)NC3CCC3)[C@H]2N1C(=O)c1ccccn1 (mixture of isomers)	12[16.7 µM]	/	-3	/	/
N/C(=N\OC(=O)C12CC3CC(CC(C3)C1)C2)c1ccccn1	-138	98*	75*	-2	/
CCC(=O)Nc1ccc2c(c1)OC[C@H](C)N(CC1CCCCC1)C[C@H](C)[C@@H](OC)CN(C)C2=O	87*[16.7 µM]	/	5	-8[16.7 µM]	/
COc1ccc2oc3ccccc3c(=O)c2c1	-81	73	48*	-7	33*
CCCC(=O)Nc1ccc2oc(-c3cccnc3)nc2c1	-49	51	/	-8	37*
O=C(Nc1ccc2c(c1)CCC2)Nc1ccc2c(c1)OCO2	-15	64	53*	3	50*
COCCNC(=S)N(Cc1cc2cc(C)ccc2n2nnnc12)C1CCCC1	60*	-2	10	-2	-2
COC(C(=O)N1CCC(n2nccc2NC(=O)C2CC2)CC1)c1ccccc1 (stereo unspecified)	-23	47	44*	2	17
C=CCN(CC(=O)Nc1cccnc1)S(=O)(=O)c1ccc(Cl)cc1	-14	-3	4	-4	37*
COc1ccc(CN(C)C[C@@H]2Oc3ccc(N(C)C)cc3CC(=O)N([C@H](C)CO)C[C@H]2C)cc1	/	/	4	10[16.7 µM]	/
O=C(O)c1cccc(Cn2c(Cl)c(/C=N/NC(=O)c3ccc(O)cc3)sc2=O)c1	-45	-5	2	-3	-1
c1cc(-c2nnc3sc(C4CCCCC4)nn23)ccn1	63*	/	-14	-18	/
COc1ccc(C)cc1C1=Nc2ccccc2C1(C)C	1	8	/	-1	/
C/C(=N/NC(=O)c1ccoc1C)C12CC3CC(CC(C3)C1)C2	/	-6	57*	4	/
SMILES	HIV Env fusion	MITF act	esBAF inh	miR-122 sensor	Wnt act
CCOc1ccc(-c2csc(NC(=O)c3ccco3)n2)cc1	-19	/	58*	-5	3
CNC[C@H]1Oc2c(NC(=O)Nc3ccc(C(F)(F)F)cc3)cccc2C(=O)N([C@@H](C)CO)C[C@@H]1C	14[16.7 µM]	/	6	-2[16.7 µM]	/
C[C@@H]1CCCCO[C@@H](CN(C)Cc2ccncc2)[C@H](C)CN([C@@H](C)CO)C(=O)c2cc(NS(=O)(=O)c3cn(C)cn3)ccc2O1	1[16.7 µM]	/	3	2[16.7 µM]	/
COn1c(SCc2ccc(C)cc2C)nc2ccccc2c1=O	57*	/	-3	3	/
CCOc1ccc(-n2c(-c3ccc(Br)cc3)c[n+]3c2CCCCC3)cc1	38	-61	/	/	-3
CCN(CC)c1ccc(Nc2nc(-c3cccnc3)cs2)cc1	-25	112*	60*	/	29
